Bioassay records (PubChem BioAssay)
This is a sample that favours compounds with a hit; in the whole collection about 2.4% have one here.
CHO-K1 Ca antag: counter-screen for M1 antagonists: effect in parental CHO-K1 cells. ATP-induced calcium, Fluo-8 fluorescence. 360,000 compounds, 0.6% hits. inhibition, % at 3 µM;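 active means inhibition above a per-plate cutoff, the plate's mean sample inhibition plus 3 SD, cut at about 24% in these data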
M1 ag: human M1 muscarinic receptor agonism; CHO-K1 hM1, Fluo-8 calcium fluorescence, agonist mode; 0% DMSO, 100% acetylcholine EC100; activation, % at 3 µM; 360,000 compounds, 0.33% hits; P11229;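 active means activation above the run's mean compound activation plus 3 SD, cut at about 16% in these data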;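 further: peak over basal fluorescence ratio within a 140 s kinetic read after compound addition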
Target sequence (P11229 whole entry, looked up): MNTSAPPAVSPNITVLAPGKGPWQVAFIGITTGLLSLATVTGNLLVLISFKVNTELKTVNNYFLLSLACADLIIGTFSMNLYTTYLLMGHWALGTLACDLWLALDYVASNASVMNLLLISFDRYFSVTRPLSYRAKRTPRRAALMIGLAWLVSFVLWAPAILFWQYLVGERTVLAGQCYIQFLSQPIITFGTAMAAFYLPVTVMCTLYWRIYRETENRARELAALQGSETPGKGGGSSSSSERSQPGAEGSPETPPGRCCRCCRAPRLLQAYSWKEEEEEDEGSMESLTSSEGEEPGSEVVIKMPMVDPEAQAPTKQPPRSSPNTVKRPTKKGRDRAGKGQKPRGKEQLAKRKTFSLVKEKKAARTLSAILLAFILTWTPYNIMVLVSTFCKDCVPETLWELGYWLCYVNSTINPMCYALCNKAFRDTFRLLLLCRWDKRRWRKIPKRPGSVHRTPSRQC
M1 antag: human CHRM1 antagonism; P11229; CHO-K1 hM1, Fluo-8 calcium fluorescence, ACh EC80 antagonist; inhibition, % at 3 µM; 360,000 compounds, 1.3% hits;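 active means percent inhibition above its own plate's cutoff, namely the mean of that plate's compound wells plus 3 SD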;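 further: peak over basal fluorescence ratio during 140 s after agonist addition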
CHO-K1 Ca PAM: counter-screen for M1 PAMs: effect in parental CHO-K1 cells | ATP EC20, Fluo-8 calcium fluorescence; 0% at ATP EC20, 100% at ATP max | activation, % at 3 µM | 360,000 compounds, 0.02% hits;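 active means activation above the run cutoff, the mean activation of all test compounds plus 3 SD, cut at about 40% in these data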;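 further: peak over basal fluorescence ratio in a 140 s read after ATP addition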
CHO-K1 Ca ag: M1 agonist counterscreen hit in parental CHO-K1 cells; Fluo-8 calcium fluorescence; scaled to maximal ATP response, vehicle zero; activation, % at 3 µM; 360,000 compounds, 0.48% hits; AID 602248; in the data active means activation above about 15%;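 further: untransfected CHO-K1 host cells lacking M1 receptor as counterscreen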
CHRM1 PAM: human CHRM1 positive allosteric modulation; P11229; CHO-K1 hM1, Fluo-8 calcium fluorescence, ACh EC20; 0% = ACh EC20, 100% = maximal ACh; activation, % at 3 µM; 360,000 compounds, 0.088% hits; AID 588819; in the data active means activation above about 19%, passing the limit was not always enough
Numbers stand for hits; i = inactive.

SMILES | CHO-K1 Ca antag | M1 ag | M1 antag | CHO-K1 Ca PAM | CHO-K1 Ca ag | CHRM1 PAM
O=C(NCc1ccccc1Cl)c1cc(=O)[nH]c2ccccc12 | i | i | i | i | i | i
Cc1cc(NC(=O)CS(=O)(=O)c2cn(Cc3cccc(Br)c3)c3ccccc23)no1 | i | 30 | i | i | i | i
CN(C)Cc1csc(NC(=O)Nc2ccccc2-c2ccccc2)n1 | i | i | 27.7 | i | i | i
Cc1nnc(SCC(=O)NNC(=O)c2ccccc2)n1N | i | i | i | i | i | i
Cc1cccc(NNC(=S)Nc2ccccc2)c1 | 24.6 | i | i | i | i | i
O=S1(=O)N=C(N2CCc3ccccc3C2)c2ccccc21 | i | i | 36 | i | i | i
N#C/C(=C(/O)CN1CCOCC1)c1nc(-c2ccccc2)cs1 | i | i | i | i | i | i
c1ccc(-c2nc3ccccc3[nH]2)nc1 | i | i | i | i | i | i
CCOC(=O)c1ccc(Oc2nc(NC)nc(SC)n2)cc1 | i | i | i | i | i | i
CC(=O)Nc1ccc(S(=O)(=O)NCCC(=O)NNC(=O)c2ccccc2O)cc1 | i | i | i | i | i | i
C[N+]1(CCOC(=O)C2(c3ccccc3)CCCC2)CCCCC1 | i | i | 100 | i | i | i
c1ccc(COc2ccc(CNCc3cccnc3)cc2)cc1 | i | i | 31.4 | i | i | i
CCN(C(=O)CSc1nnc(-c2ccco2)n1Cc1ccccc1)C1CCS(=O)(=O)C1 (stereo not drawn) | i | i | i | i | i | 27
CCOC(=O)C1(Cc2ccc(Cl)cc2)CCN(Cc2cn(CC)nc2C)CC1 | i | i | i | i | i | i
Cc1cc(C(=O)COc2cccnc2[N+](=O)[O-])c(C)n1Cc1cccs1 | i | i | i | i | i | i
COc1ccc2c(c1)CCCC21NC(=O)N(CC(=O)N2CC(C)OC(C)C2)C1=O (stereo not drawn) | i | i | i | i | i | i
O=C(NCc1ccc(Cl)cc1)c1cc(S(=O)(=O)N2CCCCC2)c[nH]1 | i | i | i | i | i | i
Cc1sc2ncnc(NCC3COc4ccccc4O3)c2c1C (stereo not drawn) | 27 | i | i | i | i | i
CNC(C)C(=O)NC(C(=O)N1CCCC1C(=O)Nc1ccc2[nH]ccc2c1)C(C)C (stereo not drawn) | i | i | i | i | i | i
O=C(NCc1ccc2c(c1)OCO2)c1ccc(CN2CCc3ccccc3C2)cc1 | i | i | 32 | i | i | i
C/C(=N\NC(=O)CSc1nc(C)cc(C)n1)c1cccc([N+](=O)[O-])c1 | i | i | i | 40.6 | i | i
CCNC(=S)Nc1ccc(Cl)c([N+](=O)[O-])c1 | i | i | 36 | i | i | i
S=c1nc2c(n[nH]1)c1ccccc1n2CCc1ccccc1 | i | 20.0 | i | i | i | i
Nc1nc(SCC(=O)O)[nH]c(=O)c1NC(=O)c1ccccc1F | i | i | i | i | i | i
CN1CCN(NC(=O)Nc2cccc(F)c2)CC1 | i | i | 30.9 | i | i | i
SMILES | CHO-K1 Ca antag | M1 ag | M1 antag | CHO-K1 Ca PAM | CHO-K1 Ca ag | CHRM1 PAM
COc1ccc(NC(=O)C2CCCN(C(=O)c3ccc(Cl)cc3)C2)cc1S(=O)(=O)N(C)C (stereo not drawn) | i | i | i | i | i | i
O=C1OC(N2C(=O)CC[C@H]2C(=O)NCC2CCCO2)c2ccccc21 (stereo partly drawn) | i | i | 102 | i | i | i
CSc1nc(N)nc(SCC(=O)Nc2ccc(Cl)cc2)c1C#N | i | i | i | i | i | i
COC1OC2COC(c3ccccc3)OC2C2OC12 (stereo not drawn) | i | i | i | i | i | i
CCN1CCN(C2=CC3=CC(=C(C#N)C#N)CCC3CC2)CC1 (stereo not drawn) | 78.0 | 590.7 | 101.0 | i | 365.7 | i
Cc1ccc(C)c(NC(=O)Cn2nc(C(F)(F)F)cc2C2CC2)c1 | i | i | i | i | i | 26
N#CC1(NC(=O)COc2cc(F)ccc2[N+](=O)[O-])CCCCC1 | i | i | i | i | i | i
CCOC(=O)c1c(C)sc2c1N(C(=O)CN(CC)CC)c1cc(Cl)ccc1S2 | i | i | i | i | i | i
COc1ccccc1NS(=O)(=O)c1ccc(C(=O)NCCCN2CCOCC2)cc1 | i | i | i | i | i | i
CCN(CC)CCCOC(=O)C1(c2ccccc2)CCCC1 | i | i | 99 | i | i | i
Cc1ccc([C@@H]2C[C@H]3CN(Cc4cccc(Cl)c4)C(=O)[C@]34CCCN24)o1 | i | i | i | i | i | i
COC(=O)c1ccc(CSc2nnnn2C)o1 | i | i | 43 | i | i | i
Cc1ccc(NS(=O)(=O)c2ccc(C(=O)N3CCCC(C(F)(F)F)C3)cc2)cc1 (stereo not drawn) | i | 45 | i | i | 39 | i
O=C(NCCC(=O)N1CCN(Cc2c(F)cccc2Cl)CC1)c1ccc(Cl)cc1 | i | i | i | i | i | i
C=CCSc1nnc(NC(=O)CN2C(=O)NC3(CCCC3)C2=O)s1 | i | i | i | i | i | i
COc1ccc(CN(C)CC(=O)N2CCc3ccccc3C2)cc1 | i | i | i | i | i | i
O=C(O)c1cccc(N2C(=O)c3cccc4c(Cl)ccc(c34)C2=O)c1 | i | i | i | i | i | i
CCC(=O)NCCc1nc2cc(NC(=O)Nc3ccccc3)ccc2n1C | i | i | i | i | i | i
COc1ccc(CN2C(=O)C(CC(C)C)Nc3ncnc(N4CCN(c5ccccn5)CC4)c32)cc1 (stereo not drawn) | i | i | i | i | i | i
Cc1cc(C)c2c(=O)[nH]c(SCC(=O)N3CCOCC3)nc2n1 | i | i | i | i | 17 | i
COc1ccc(-n2c(C)cc(C(=O)COC(=O)Cn3cnc4ccccc43)c2C)cc1 | 33.2 | i | 20.2 | i | i | i
CCN1CCN(S(=O)(=O)c2cc(OCC(=O)NC3CCCCC3)c(C)cc2Cl)CC1 | 26.7 | i | i | i | i | i
Cc1cccc(NS(=O)(=O)c2cccc(C(=O)NCC(c3ccco3)N3CCCCC3)c2)c1 (stereo not drawn) | i | i | i | i | i | i
O=C(NCC(c1ccco1)N1CCCC1)c1ccc(S(=O)(=O)Nc2ccccc2F)cc1 (stereo not drawn) | i | i | 66 | i | i | i
Cn1cc(S(=O)(=O)N2CCNCC2)cc1C(N)=O | i | i | i | i | i | i
COC(=O)c1ccc(C2C(C(=O)Nc3ccc(C)cc3C)=C(C)Nc3ncnn32)cc1 (stereo not drawn) | 24 | i | i | i | i | i
CSc1nc2c(c(=O)[nH]1)C(c1ccc(F)cc1)CC(=O)N2 (stereo not drawn) | i | i | i | i | i | i
Cc1sc2ncnc(NCC(c3ccco3)N(C)C)c2c1C (stereo not drawn) | i | i | 38 | i | i | i
Cc1ccccc1NS(=O)(=O)c1ccc2c3c(cccc13)C(=O)N2C | i | i | i | i | i | i
